Source: PubChem BioAssay (Tox21)
Records with an inconclusive call do not appear. Calls of active or inactive are those of the source. Unless noted, calls follow the shape of the dose curve; as a rule, active = well fitted curve in the direction sought with a large enough effect in the repeat runs; inconclusive = weak or mixed curves; inactive = no such curve, though single readings can be large; an effect the other way counts as inactive or inconclusive.

Legend:
[1] = target: Retinoic acid receptor RXR-alpha (Homo sapiens) (UniProt P19793); assay: qHTS assay to identify small molecule agonists of the RXR signaling pathway (AID 1159527; calls by dose curve; also: nearly all actives have a fitted effect of over 35% in size; also: potency is read from the fitted curve at half-maximal effect)
How it was run: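 Reporter activation is measured as beta-lactamase activity via FRET substrate cleavage (emission 460/530 nm) in HEK 293T cells expressing an RXR-alpha-driven bla construct, following 16 hr compound exposure at 37 C.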

[2] = qHTS assay to identify small molecule agonists of the RXR signaling pathway - cell viability counter screen (AID 1159529); also: series mostly up to about 77 µM; nearly all actives have a fitted effect of over 50% in size
How it was run: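 Tox21 10K compounds were tested for cytotoxicity against GeneBLAzer RXR-alpha HEK 293T cells grown in 2% charcoal-stripped FBS. Exposure lasted 16 hr at 37 C, 5% CO2; viability read by CellTiter-Glo luminescence.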

[3] = qHTS assay to identify small molecule antagonists of the estrogen related receptor (ERR) signaling pathway - cell viability counter screen (AID 1224818); also: series mostly up to about 46 µM
How it was run: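 Cytotoxicity check run alongside the ERR antagonist screen: cells exposed to test compounds 17.5 h at 37 C, viability taken as CellTiter-Fluor fluorescence intensity.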

[4] = qHTS assay to identify small molecule antagonists of the estrogen related receptor signaling pathway with the pleiotropic PPARgamma coactivator (PGC) cell viability counter screen (AID 1224822; also: series mostly up to about 46 µM)
How it was run: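 Viable cell signal (CellTiter-Fluor, 30 min, 37 C/5% CO2) was measured in PGC/ERR cells after a 17.5 h compound incubation.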

[5] = qHTS assay to identify small molecule antagonists of the estrogen related receptor (ERR) signaling pathway from Tox21 library - cell viability counter screen (AID 1224834); also: nearly all actives have a fitted effect of over 30% in size; also: potency is read from the fitted curve at half-maximal effect
How it was run: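 In this quantitative HTS format, ERR cells receive compounds in DMSO and are incubated for 17.5 h at 37 C. Live-cell protease activity is then detected with CellTiter-Fluor.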

[6] = target: Luciferin 4-monooxygenase (Photinus pyralis) (UniProt P08659); assay: qHTS assay to identify small molecule inhibitors of firefly luciferase (AID 1224835); also: nearly all actives have a fitted effect of over 25% in size; also: potency is read from the fitted curve at half-maximal effect; as to activity change, negative = inhibition: series mostly up to about 120 µM
How it was run: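 Quantitative HTS format; KM concentrations of both substrates. Purified P. pyralis FLuc activity quantified from luminescence images.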

[7] = qHTS assay to identify small molecule agonists of the constitutive androstane receptor (CAR) signaling pathway - cell viability counter screen (AID 1224836); also: series mostly up to about 92 µM; nearly all actives have a fitted effect of over 45% in size
How it was run: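 Fluorescence from CellTiter-Fluor indicates live cells after 23 h exposure. The human hepatoma line expresses hCAR and a CYP2B6-2.2kb reporter. Incubation medium contains 0.75 uM PK11195 (final).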

[8] = qHTS assay to identify small molecule antagonists of the constitutive androstane receptor (CAR) signaling pathway - cell viability counter screen (AID 1224837); also: series mostly up to about 92 µM; nearly all actives have a fitted effect of over 45% in size
How it was run: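 In quantitative HTS format, compounds at 15 concentrations were applied to HepG2 cells double-transfected with hCAR and CYP2B6-2.2kb under 50 nM CITCO stimulation; live-cell protease activity was read after 23 hr via CellTiter-Fluor.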

[9] = target: Nuclear receptor subfamily 1 group I member 3 (Homo sapiens) (UniProt Q14994); assay: qHTS assay to identify small molecule antagonists of the constitutive androstane receptor (CAR) signaling pathway (AID 1224838); also: nearly all actives have a fitted effect of over 40% in size; also: potency is read from the fitted curve at half-maximal effect
How it was run: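 CITCO-stimulated (50 nM final) HepG2 cells stably transfected with hCAR and CYP2B6-2.2kb luciferase were exposed to compounds at 15 concentrations for 24 h at 37 C/5% CO2. A luciferase reagent was added and luminescence recorded after 30 min.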

[10] = target: Nuclear receptor subfamily 1 group I member 3 (Homo sapiens) (UniProt Q14994); assay: qHTS assay to identify small molecule agonists of the constitutive androstane receptor (CAR) signaling pathway (AID 1224839); also: nearly all actives have a fitted effect of over 15% in size; also: potency is read from the fitted curve at half-maximal effect;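 as to activation: HepG2 cells stably carrying human CAR and a CYP2B6 luciferase reporter; series mostly up to about 92 µM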
How it was run: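 Stable hCAR/CYP2B6-2.2kb HepG2 line in DMEM with 10% FBS; compounds (15 concentrations) and 0.75 uM PK11195 final, 24 h at 37 C/5% CO2, then ONE-Glo luminescence after 30 min.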

[11] = qHTS assay to identify small molecule antagonists of the estrogen related receptor signaling pathway with the pleiotropic PPARgamma coactivator (PGC) from Tox21 10K library - cell viability counter screen (AID 1224840; active = well fitted cell-killing curve with a large enough effect in the repeat runs, not every such curve was filed as active; also: nearly all actives have a fitted effect of over 40% in size)
How it was run: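 Viability counter screen, PGC/ERR cells: 17.5 h compound exposure at 37 C, CellTiter-Fluor fluorescence endpoint.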

[12] = qHTS assay to identify small molecule antagonists of the retinoid acid receptor (RAR) signaling pathway - cell viability counter screen (AID 1159551); also: nearly all actives have a fitted effect of over 35% in size
How it was run: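 Viability of C3RL4 cells is quantified from ATP by luminescence after 6 h treatment at 37 C with compounds and 1 uM retinol.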

[13] = qHTS assay to identify small molecule antagonists of the estrogen related receptor signaling pathway with the pleiotropic PPARgamma coactivator (PGC) from Tox21 10K library (AID 1224841; call rule not given here; also: series mostly up to about 92 µM; actives are mostly falling curves and most rising ones were filed inactive; nearly all actives have a fitted effect of over 50% in size)
How it was run: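 In the PGC/ERR line, DMSO solutions of test chemicals are pin-delivered to 2,000 cells/well six hours after dispensing. Following eighteen hours' incubation, One-Glo reagent is added and luminescence recorded.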

[14] = qHTS assay to identify small molecule agonists of the estrogen related receptor signaling pathway with the pleiotropic PPARgamma coactivator (PGC) from Tox21 10K library (AID 1224842); also: nearly all actives have a fitted effect of over 15% in size
How it was run: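 PGC/ERR reporter cells (NTP line) were seeded 2,000 per well, rested 6 h at 37 C/5% CO2, then pin-dosed with compounds in DMSO for 18 h at 37 C; luciferase read by One-Glo luminescence after 30 min at room temperature.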

[15] = qHTS assay to identify small molecule antagonists of the retinoic acid receptor (RAR) signaling pathway (AID 1159552; also: nearly all actives have a fitted effect of over 50% in size)
How it was run: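 Overnight-plated C3RL4 reporter cells get compound, then retinol to 1 uM final; plates sit 6 hr at 37 C, 5% CO2. A luciferase reagent is added and light output recorded after 30 min at room temperature.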

[16] = qHTS assay to identify small molecule agonists of the retinoic acid receptor (RAR) signaling pathway (AID 1159553); also: potency is read from the fitted curve at half-maximal effect
How it was run: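 Compounds dissolved in DMSO were pinned onto C3RL4 cells seeded the previous day, and plates were held 6 hr at 37 C. RARE-driven luciferase output was then read by luminescence.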

[17] = qHTS assay to identify small molecule agonists of the estrogen related receptor (ERR) signaling pathway (AID 1224820)
How it was run: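 After 6 h plating (2,000 cells/well) and 18 h compound treatment at 37 C, ERR cells were lysed with One-Glo and luminescence read after 30 min at room temperature.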

[18] = tested on: estrogen-related receptor alpha (ERRalpha) with PGC-1alpha coactivator, human; assay: qHTS assay to identify small molecule antagonists of the estrogen related receptor signaling pathway with the pleiotropic PPARgamma coactivator (PGC) (AID 1224821; calls by dose curve;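 also: series mostly up to about 46 µM; lower luminescence signal means antagonism of PGC/ERR signalling; nearly all actives have a fitted effect of over 50% in size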)
How it was run: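 Luminescence from One-Glo luciferase reagent (30 min, room temperature) measured after 18 h compound treatment at 37 °C. Cells carry the PGC/ERR reporter and were seeded 6 h prior to dosing.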

[19] = qHTS assay to identify small molecule agonists of the estrogen related receptor signaling pathway with the pleiotropic PPARgamma coactivator (PGC) (AID 1224823)
How it was run: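 Luminescence from One-Glo reagent (30 min, room temperature) was read after 18 h compound treatment at 37 C of PGC/ERR cells plated 6 h beforehand; compounds delivered in DMSO by pin tool.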

[20] = qHTS assay to identify small molecule antagonists of the estrogen related receptor (ERR) signaling pathway (AID 1224819)
How it was run: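 ERR reporter cells were plated at 2,000 cells/well and left 6 h at 37 C/5% CO2 before pin-tool transfer of compounds in DMSO. After 18 h at 37 C, One-Glo was added and luminescence was read 30 min later at room temperature.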
% is scaled to controls: 0 for no effect and ±100 for the full control effect.

Nuclear receptor subfamily 1 group I member 3 (Homo sapiens), sequence (Q14994 whole entry, looked up): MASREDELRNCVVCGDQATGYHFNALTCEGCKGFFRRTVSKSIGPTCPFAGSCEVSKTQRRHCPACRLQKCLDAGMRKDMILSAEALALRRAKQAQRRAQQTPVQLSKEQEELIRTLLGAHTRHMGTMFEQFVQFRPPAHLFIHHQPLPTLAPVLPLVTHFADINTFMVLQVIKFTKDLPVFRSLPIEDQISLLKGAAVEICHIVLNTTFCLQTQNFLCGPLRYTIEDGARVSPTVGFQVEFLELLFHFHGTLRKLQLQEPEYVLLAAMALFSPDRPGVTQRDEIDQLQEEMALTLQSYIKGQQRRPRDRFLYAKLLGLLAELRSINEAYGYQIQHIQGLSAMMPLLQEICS
Retinoic acid receptor RXR-alpha (Homo sapiens), sequence (P19793 whole entry, looked up): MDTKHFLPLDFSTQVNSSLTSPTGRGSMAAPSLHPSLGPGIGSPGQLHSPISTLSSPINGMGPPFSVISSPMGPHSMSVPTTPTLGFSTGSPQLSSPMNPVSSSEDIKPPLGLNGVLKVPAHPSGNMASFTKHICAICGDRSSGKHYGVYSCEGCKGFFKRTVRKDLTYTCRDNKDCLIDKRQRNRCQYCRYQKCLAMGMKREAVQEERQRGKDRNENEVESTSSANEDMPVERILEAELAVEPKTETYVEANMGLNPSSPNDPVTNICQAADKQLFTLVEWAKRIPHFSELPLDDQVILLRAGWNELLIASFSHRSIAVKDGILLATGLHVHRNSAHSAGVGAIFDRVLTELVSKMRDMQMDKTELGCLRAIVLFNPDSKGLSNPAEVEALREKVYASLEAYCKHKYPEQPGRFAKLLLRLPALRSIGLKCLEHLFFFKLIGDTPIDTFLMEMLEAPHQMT
Luciferin 4-monooxygenase (Photinus pyralis), sequence (P08659 whole entry, looked up): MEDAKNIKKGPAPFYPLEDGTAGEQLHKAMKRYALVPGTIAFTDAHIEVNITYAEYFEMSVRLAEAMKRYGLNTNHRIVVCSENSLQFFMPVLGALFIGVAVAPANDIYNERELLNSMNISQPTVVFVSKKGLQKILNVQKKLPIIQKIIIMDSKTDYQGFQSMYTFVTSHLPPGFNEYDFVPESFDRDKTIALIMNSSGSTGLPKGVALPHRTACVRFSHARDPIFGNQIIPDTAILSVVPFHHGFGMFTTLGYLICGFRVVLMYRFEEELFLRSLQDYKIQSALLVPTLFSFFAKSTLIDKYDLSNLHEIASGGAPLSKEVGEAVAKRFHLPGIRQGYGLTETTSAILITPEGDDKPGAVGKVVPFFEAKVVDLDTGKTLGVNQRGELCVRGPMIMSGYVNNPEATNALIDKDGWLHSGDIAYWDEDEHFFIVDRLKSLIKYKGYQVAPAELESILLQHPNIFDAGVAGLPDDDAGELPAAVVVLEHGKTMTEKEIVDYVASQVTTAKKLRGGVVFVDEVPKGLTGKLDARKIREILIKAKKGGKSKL

CCN(CC)C(=O)c1ccc(O)c(OC)c1
inactive: Potency [1] | Potency [2] | outcome [3] | outcome [4] | Potency [5] | Potency [6] | outcome [7] | outcome [8] | Potency [9] | Potency [10] | outcome [11]

CN1[C@@H]2CC[C@H]1CC(NC(=O)n1c(=O)[nH]c3ccccc31)C2 (some centres undefined)
inactive: Potency [1] | Potency [2] | outcome [12] | Potency [5] | Potency [6] | outcome [7] | outcome [8] | outcome [11] | Potency [13] | Potency [14]

COc1ccc(COC=O)cc1
inactive: Potency [2] | outcome [12] | Potency [15] | Potency [16] | Potency [5] | Potency [6] | outcome [7] | outcome [8] | Potency [9] | Potency [10] | outcome [11] | Potency [13] | Potency [14]

c1cc(CN2CCCCC2)cc(OCCCNc2nc3ccccc3s2)c1
inactive: Potency [2] | outcome [12] | Potency [15] | Potency [16] | outcome [3] | outcome [17] | outcome [18] | outcome [19] | Potency [6] | Potency [9] | Potency [10] | outcome [11] | Potency [13] | Potency [14]
active: Potency [5] 29.8 µM

C[C@H]1O[C@@H](n2cc(F)c(=O)[nH]c2=O)[C@H](O)[C@@H]1O
inactive: Potency [2] | outcome [12] | Potency [15] | Potency [16] | outcome [3] | outcome [20] | outcome [17] | outcome [18] | outcome [4] | outcome [19] | Potency [5] | Potency [6] | outcome [7] | outcome [8] | Potency [10] | outcome [11] | Potency [13] | Potency [14]

CCCCCCC(=O)OCC
inactive: Potency [2] | outcome [12] | Potency [15] | Potency [16] | Potency [5] | Potency [6] | outcome [7] | outcome [8] | Potency [9] | Potency [10] | outcome [11] | Potency [13] | Potency [14]

Cn1ccc2cc3c(cc21)CCN3C(=O)Nc1cccnc1
active: Potency [16] 2.31 µM | Potency [6] 3.79 µM | Potency [10] 1.64 µM
inactive: activation [1] 14.3% [at 15.8 µM] | activity, negative = inhibition [15] 169% [at 19 µM] | outcome [3] | outcome [4] | viability change, negative = cytotoxic [7] -0.1% [at 19 µM] | activity change, negative = cytotoxicity [8] -15.3% [at 19 µM] | activity, negative = inhibition [9] 213% [at 19 µM] | viability change, negative = cytotoxic [11] -15.1% [at 19 µM]

CCCCCCCCCCCCI
active: Potency [6] 56.7 µM
inactive: Potency [1] | Potency [15] | Potency [16] | Potency [5] | outcome [7] | outcome [8] | Potency [9] | Potency [10] | outcome [11]

C=CCn1c(=O)n([C@@H]2O[C@H](CO)[C@@H](O)[C@H]2O)c2nc(N)[nH]c(=O)c21
inactive: Potency [1] | outcome [12] | Potency [5] | Potency [6] | outcome [7] | outcome [8] | outcome [11]

CC1=CC(C)C(C=O)C(C)C1 (centres undefined)
inactive: Potency [1] | outcome [12] | Potency [5] | Potency [6] | outcome [7] | outcome [8] | Potency [9] | Potency [10] | outcome [11]

O=c1[nH]c2ccccc2c(=O)n1CCCl
inactive: Potency [1] | outcome [12] | Potency [5] | Potency [6] | outcome [7] | outcome [8] | Potency [9] | Potency [10] | outcome [11] | Potency [13] | Potency [14]

CCCC(C)CO (centres undefined)
inactive: Potency [2] | outcome [12] | Potency [15] | Potency [16] | Potency [5] | Potency [6] | outcome [7] | outcome [8] | Potency [9] | Potency [10] | outcome [11]

CCOC(=O)Nc1ccc2c(c1)N(C(=O)CCN1CCOCC1)c1ccccc1S2
inactive: Potency [2] | outcome [12] | Potency [15] | Potency [16] | Potency [5] | Potency [6] | outcome [7] | outcome [8] | Potency [10] | outcome [11]
active: Potency [9] 1.19 µM

CC1=CC(=O)CCC1
inactive: Potency [1] | Potency [15] | Potency [16] | Potency [5] | Potency [6] | outcome [7] | outcome [8] | Potency [9] | Potency [10] | outcome [11]

COC(=O)CCCC(=O)O
inactive: Potency [1] | outcome [12] | Potency [5] | Potency [6] | outcome [7] | outcome [8] | Potency [9] | Potency [10] | outcome [11]

O=C(O)/C=C/c1ccc(Cn2ccnc2)cc1
inactive: Potency [1] | outcome [12] | Potency [5] | Potency [6] | outcome [7] | outcome [8] | outcome [11]

CCCCC=O
active: Potency [1] 17.4 µM
inactive: outcome [12] | Potency [5] | Potency [6] | outcome [7] | outcome [8] | outcome [11]

O=C1C(CCS(=O)c2ccccc2)C(=O)N(c2ccccc2)N1c1ccccc1 (centres undefined)
inactive: Potency [1] | outcome [12] | Potency [5] | outcome [7] | outcome [8] | Potency [9] | Potency [10] | outcome [11]

COc1cc(CCC(C)=O)ccc1O
inactive: Potency [2] | outcome [12] | Potency [15] | Potency [16] | Potency [5] | Potency [6] | outcome [7] | outcome [8] | Potency [9] | Potency [10] | outcome [11] | Potency [13] | Potency [14]

CCCCCCOC(=O)CC(CC(=O)OCCCCCC)(OC(=O)CCC)C(=O)OCCCCCC
inactive: Potency [2] | outcome [12] | Potency [15] | Potency [16] | Potency [5] | Potency [6] | outcome [7] | outcome [8] | Potency [9] | Potency [10] | outcome [11] | Potency [13] | Potency [14]

FC(F)(F)C(F)(F)C(F)(F)C(F)(F)C(F)(F)C(F)(F)C(F)(F)C(F)(F)C(F)(F)C(F)(F)F
inactive: activation [1] 2.2% [at 6.98 µM] | activity change, negative = cytotoxicity [12] 5.5% [at 8.39 µM] | viability change, negative = cytotoxic [5] 3.38% [at 8.39 µM] | activity change, negative = inhibition [6] -2.43% [at 10.5 µM] | activity change, negative = cytotoxicity [8] 0.303% [at 8.39 µM] | activity, negative = inhibition [9] 41.9% [at 8.39 µM] | viability change, negative = cytotoxic [11] -2.77% [at 8.39 µM]
